From PubChem BioAssay AID1240 (Sanford-Burnham Center for Chemical Genomics, 2008)
Among all 50,000 compounds or so, about 800 (1.6%) showed an effect of 50% or more. Shown is part of a subset that was picked to be rich in strong results.

The molecules below were run against Bcl-2-like protein 10 (Homo sapiens) (UniProt Q9HD36) (assay: TR3 peptide-Bcl-B binding displacers, biochemical primary FP assay, phenotype converters (AID 1240;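 note: 0% = Bcl-B with tracer peptide and DMSO and 100% = tracer peptide lacking Bcl-B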)). Settings: GST-Bcl-B / FITC-TR3 peptide fluorescence polarization; stronger effect = higher value; compound at 3.75 mg/L.
Sequence of Bcl-2-like protein 10 (Homo sapiens) (Q9HD36 whole entry, looked up): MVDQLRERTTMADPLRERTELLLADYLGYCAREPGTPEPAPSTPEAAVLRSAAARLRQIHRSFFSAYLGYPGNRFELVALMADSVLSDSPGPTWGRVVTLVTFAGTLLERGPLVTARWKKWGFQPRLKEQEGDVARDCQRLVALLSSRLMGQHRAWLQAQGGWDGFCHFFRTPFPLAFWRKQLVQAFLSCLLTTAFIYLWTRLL
In the case of `O=C(/C=C/c1ccc([N+](=O)[O-])cc1)C1C(=O)c2ccccc2C1=O`, the displacement is reported as -6.3%.
`O=C(COc1ccccc1[N+](=O)[O-])Nc1ccc(-c2nc3ccccc3o2)cc1` was tested, and the displacement was -1.3%.
For `COc1cc(/C=C2/C(=O)NC(=O)N(c3ccc(C)cc3)C2=O)ccc1OCCOc1ccc([N+](=O)[O-])cc1`, the displacement was 10.8%.
`CC(=O)c1cc(F)c(N2CCN(C(=O)c3cccs3)CC2)cc1C` was tested, and the displacement was 80%.
With `CCOc1ccc(N2C(=O)S/C(=C\c3ccccc3OC)C2=O)cc1` the displacement was 32.7%.
For `COc1ccc(Br)cc1/C=C/C(=O)Nc1ccc(C)cc1[N+](=O)[O-]`, the displacement was 87.4%.
`CCOC(=O)C1=C(C)N=c2s/c(=C/c3ccc(C)cc3)c(=O)n2C1c1ccccc1` (stereo unspecified) was tested, and the displacement was 2.5%.
`Cc1ccc(C2=NC(=O)/C(=C/c3ccc4c(c3)OCO4)S2)cc1` gave a displacement of 0.5%.
Molecule `COC(=O)C1=NN(C(=O)c2ccccc2)C(O)(C(C)(C)C)C1` (stereo unspecified) has a displacement of -3.6%.
Molecule `COc1ccc([N+](=O)[O-])cc1-c1ccc(/C=C2\C(=O)NC(=O)N(c3ccc(Cl)cc3)C2=O)o1` has a displacement of 25.1%.
Work on `CCOc1ccccc1/C=C/C(=O)c1cccs1` yielded a displacement of -11.9%.
With `CSc1nc(-c2ccccc2)nc2[nH]c(-c3ccccc3)cc(=O)c12` the displacement was 44.4%.
`COc1c(Cl)cc(C(=O)Nc2cc(-c3nc4cc(Cl)ccc4o3)ccc2C)cc1Cl` gave a displacement of 7.7%.
`O=C(NCCCn1ccnc1)c1ccccc1Br` was tested, and the displacement was -8.7%.
`O=C1OC(c2ccccc2F)=N/C1=C\c1ccccc1[N+](=O)[O-]` was tested, and the displacement was 4.1%.
Work on `O=[N+]([O-])c1ccccc1-c1ccc(/C=N/n2cnnc2)o1` yielded a displacement of 8.8%.
`Cc1ccc(C=C2C(=O)N(C)C(=O)N(C)C2=O)cc1` was tested, and the displacement was 79.7%.
`CN1C(=O)/C(=C/c2ccc3c(c2)OCO3)SC1=S` was tested, and the displacement was 80.3%.
`Cc1ccc(-c2ccccc2)n1-c1ccc(Cl)c(C(=O)O)c1` was tested, and the displacement was -41.6%.
Molecule `O=C(Nc1ccc2nn(-c3ccc(F)cc3)nc2c1)c1ccc(-c2ccc([N+](=O)[O-])cc2)o1` has a displacement of 8.2%.
With `COc1ccc(Br)cc1/C=C/C(=O)N1CCN(c2ccc([N+](=O)[O-])cc2)CC1` the displacement was 12.3%.
`O=C1/C(=C/c2cn(-c3ccccc3)nc2-c2ccco2)SC(=S)N1C1CCS(=O)(=O)C1` (stereo unspecified) was tested, and the displacement was 11.2%.
With `Cc1occc1C(=O)N/N=C/c1ccc(O)cc1O` the displacement was 78.5%.
Work on `COc1ccc(COC(=O)C2=C(C)NC3=C(C(=O)CCC3)C2c2cccc3ccccc23)cc1` (stereo unspecified) yielded a displacement of 10.9%.
`Cc1oc2ccc(OCc3ccccc3Cl)cc2c1C(=O)O` gave a displacement of 5.8%.
With `CSc1ccc(/C=c2\sc3nc4ccccc4n3c2=O)cc1` the displacement was 7.3%.
Work on `COc1ccc(/C=C2/SC(=O)N(CC(=O)Nc3cc(C)on3)C2=O)cc1OC` yielded a displacement of 12.8%.
`COc1ccc(OCCOCCN2CCC(C)CC2)cc1` was tested, and the displacement was -9.4%.
Work on `COc1cc2c(C)nc3c(c(C)nn3-c3ccccc3)c2cc1OC` yielded a displacement of 59.5%.
`COc1cc(/C=C/c2[nH]c(=O)[nH]c(=O)c2[N+](=O)[O-])cc(Br)c1OCc1ccccc1` showed a displacement of 15.6%.
In the case of `CC(=O)n1cc(/C=C2\N=C(c3cccs3)OC2=O)c(-c2ccccc2)n1`, the displacement is reported as -0.1%.
`COc1ccc(/C=C2/SC(=O)N(CNc3ccc(Br)cc3C)C2=O)cc1` showed a displacement of 4.5%.
In the case of `COc1ccc(-n2nc3cc(C)c(NC(=O)c4cc(Cl)ccc4OC)cc3n2)cc1`, the displacement is reported as -5.3%.
With `O=C(NCc1cccs1)c1sc2cc(F)ccc2c1Cl` the displacement was -3.8%.
`O=c1[nH]c(O)c(C=Nc2ccc(F)c(F)c2)c(=O)[nH]1` was tested, and the displacement was 166%.
For `CCCCNc1cc(=O)n(C)c(=O)n1C`, the displacement was 6.5%.
`CCOC(=O)C1=C(O)/C(=C/c2ccc(Cl)cc2)SC1=Nc1ccc(OC)cc1` showed a displacement of 3.1%.
`Cc1nc(C)c(/C(O)=C/c2nc3ccccc3[nH]c2=O)o1` showed a displacement of -8.5%.
With `COc1cccc(OC)c1C(=O)Nc1ccc(C(=O)Oc2ccccc2)c(O)c1` the displacement was -9.1%.
For `Cn1c(/C=C/c2ccc3c(c2)OCO3)nc2ccccc2c1=O`, the displacement was 1.3%.
Work on `Cc1ccc(CNC(=O)C(C)Oc2ccc(Cl)cc2Cl)cc1` (stereo unspecified) yielded a displacement of -12.1%.
Molecule `Cc1ccc2nc(-c3ccc(OC(=O)c4ccccc4F)cc3)sc2c1` has a displacement of 76.4%.
In the case of `CCOC(=O)c1cc(CC)sc1NC(=O)c1cc([N+](=O)[O-])ccc1N1CCN(CC)CC1`, the displacement is reported as -2.3%.
`Cc1csc(/C(C#N)=C/c2sccc2C)n1` showed a displacement of -12%.
Molecule `O=C(CCN1C(=O)c2ccccc2C1=O)NC1CCCC1` has a displacement of 8.5%.
`CCOC(=O)C(C(C)=O)c1cc(NS(=O)(=O)c2ccc(C)cc2)c2ccccc2c1NS(=O)(=O)c1ccc(C)cc1` (stereo unspecified) was tested, and the displacement was 78.8%.
With `COC(=O)C1=C(C)N(c2ccc(C)c(C)c2)/C(=C\c2ccc(OCC(=O)Nc3ccccc3OC)cc2)C1=O` the displacement was 68%.
`O=C1NC(=O)N(c2ccccc2)C(=O)/C1=C/c1ccc(N2CCCC2)cc1` gave a displacement of -30.2%.
`O=C(CN1C(=O)c2ccccc2C1=O)Nc1cc(Cl)ccc1C(=O)O` showed a displacement of -6.4%.
`CCCCN1C(=O)/C(=C\c2ccc(N(CC)CC)cc2)SC1=S` showed a displacement of -18.9%.
Molecule `COc1cc(OC)c(NC(=O)c2ccccc2C)cc1Cl` has a displacement of -12%.
For `COc1ccc(C(=O)O/N=C(\N)c2ccccc2)cc1`, the displacement was -9.3%.
Molecule `C=CCN1C(=O)/C(=C\c2ccc(-c3ccc([N+](=O)[O-])cc3)o2)C(=O)NC1=S` has a displacement of 12.1%.
Molecule `COc1ccc2c(c1)OCC/C2=N\OC(=O)c1ccccc1OC` has a displacement of -7.8%.
`CCOC(=O)C1=C(C)OC(N)=C(C#N)C1c1ccc(OC)cc1` (stereo unspecified) was tested, and the displacement was -10.8%.
Molecule `Cc1ccc(C(=O)O)cc1N1C(=O)c2ccc(C(=O)O)cc2C1=O` has a displacement of 6.5%.
`O=[N+]([O-])c1cnc(-c2ccccc2)nc1` gave a displacement of -3.2%.
Molecule `CC(=O)NC1=NC(=O)/C(=C\c2ccc3c(c2)OCO3)S1` has a displacement of 130%.
For `O=C(CSc1nc2ccccc2s1)Nc1ccccc1`, the displacement was 7.4%.
In the case of `COc1cc(/C=C2\C(=O)NC(=O)N(c3ccc(Cl)cc3)C2=O)cc(Cl)c1OC`, the displacement is reported as -2.2%.
`Cc1c(NC(=O)CCCN2C(=O)/C(=C/c3ccccc3)SC2=S)c(=O)n(-c2ccccc2)n1C` showed a displacement of 1.5%.
`O=[N+]([O-])c1cccc(S(=O)(=O)NCc2ccccc2)c1` showed a displacement of -3.3%.
Work on `C=C(C)CSc1nc2sc3c(c2c(=O)n1CC(=C)C)CC(C)(C)OC3` yielded a displacement of -10.4%.
`Cn1nnnc1SCc1ccc(F)cc1` gave a displacement of -4%.
In the case of `CC(C)C1=NN2C(=N)/C(=C/c3ccc(-c4ccc([N+](=O)[O-])cc4)o3)C(=O)N=C2S1`, the displacement is reported as 111%.
`CC(C)CC(NC(=O)c1ccccc1)C(=O)OCC(=O)N1c2ccccc2Sc2ccccc21` (stereo unspecified) showed a displacement of 9.1%.
`Cc1cc(/C=C2/NC(=S)NC2=O)c(C)n1-c1cccc(Cl)c1` showed a displacement of -12.9%.
`Fc1ccc(-c2nnn(Cc3c(F)cccc3Cl)n2)cc1` showed a displacement of -6.4%.
Molecule `COC(=O)C1=C(C)N(Cc2ccccc2)C(=O)/C1=C\c1cccc([N+](=O)[O-])c1` has a displacement of 2.4%.
`Nc1nonc1N=Cc1cc(Br)ccc1O` gave a displacement of -12.8%.
With `COc1cc(/C=C(\C#N)c2nc3ccc(C)cc3[nH]2)cc(OC)c1O` the displacement was -65.6%.
For `O=C(Nc1ccc2nn(-c3ccc(Cl)cc3)nc2c1)c1ccccc1`, the displacement was -1.9%.
In the case of `CCOC(=O)CN1C(c2ccccc2OC)Nc2ccc(Br)cc2C1c1ccccc1` (stereo unspecified), the displacement is reported as 15.6%.
Work on `CCOC(=O)c1c(-c2ccccc2)oc2ccc(OC(=O)C(C)(C)C)cc12` yielded a displacement of 10.8%.
`C=CCN1C(=O)/C(=C\c2cc(C)n(-c3ccc([N+](=O)[O-])cc3)c2C)SC1=S` was tested, and the displacement was 14.9%.
In the case of `COCCc1nnc(NC(=O)Cc2ccccc2)s1`, the displacement is reported as 1.2%.
`Cc1cc(C)c2nc3s/c(=C\c4ccc(-c5cc([N+](=O)[O-])c(C)cc5C)o4)c(=O)n3c2c1` showed a displacement of -20.8%.
In the case of `CCOc1cc(/C=C2\SC(=S)N(C)C2=O)ccc1O`, the displacement is reported as -6.7%.
`CC(=O)c1ccc(N2CCN(C(=O)c3cccs3)CC2)c(F)c1` was tested, and the displacement was -4.6%.
Molecule `Cc1ccc2c(c1)NC(c1ccc(F)cc1)C1=C(CC(C)(C)CC1=O)N2` (stereo unspecified) has a displacement of 17.8%.
`CC(=O)n1cc(/C=C2\Sc3ccccc3C2=O)c(-c2ccccc2)n1` was tested, and the displacement was 145%.
Work on `O=C(c1ccc(N2CCN(C(=O)c3ccc(F)cc3F)CC2)cc1)c1cccc(F)c1` yielded a displacement of 72.1%.
In the case of `CCOC(=O)NC12CC3CC(C1)CC(C(F)(F)F)(C3)C2`, the displacement is reported as 3.2%.
`CN1CCc2c(sc3c2C(=O)NC(c2ccc4ccccc4c2)N3)C1` (stereo unspecified) showed a displacement of 83%.
`COc1ccccc1NC(=O)C(=O)NCC(C)C` showed a displacement of 9.1%.
`COc1ccc(C=C2C(=O)N(C)C(=O)N(C)C2=O)cc1O` showed a displacement of -7.9%.
`Cc1ccc(N2NC(=O)/C(=C/c3ccc(-c4ccc(S(N)(=O)=O)cc4)o3)C2=O)cc1` was tested, and the displacement was 5.6%.
For `O=C1/C(=C/c2c3ccccc3nc3ccccc23)Sc2ccccc21`, the displacement was -0.5%.
In the case of `Cc1ccc2nc(-c3ccc(OCC(=O)N/N=C/c4ccc([N+](=O)[O-])o4)cc3)cc(-c3ccccc3)c2c1`, the displacement is reported as -16.7%.
`COc1ccc(/C=N/NC(=O)COc2ccccc2Br)cc1` gave a displacement of 2.6%.
`Cn1c(=O)n(C)c2cc(/C=C(\C#N)c3nn(-c4ccccc4)c(N)c3C#N)ccc21` showed a displacement of 92.9%.
Molecule `COc1ccc(-c2ccc(/C=C/c3cc(C(F)(F)F)[nH]c(=O)n3)o2)c([N+](=O)[O-])c1` has a displacement of 78.8%.
`COc1ccc(-c2nnc(-c3cccc([N+](=O)[O-])c3)o2)cc1` was tested, and the displacement was 5.8%.
In the case of `COc1cc(/C=C2/C(=O)NC(=O)N(c3cccc(C)c3)C2=O)ccc1OCCOc1ccccc1`, the displacement is reported as 19%.
In the case of `COc1ccc(C2C(C(C)=O)=C(Nc3ccccc3)CC(C)(O)C2C(C)=O)cc1` (stereo unspecified), the displacement is reported as 1.4%.
`N#C/C(=C/c1ccc(Cl)cc1)C(=O)Nc1ccc(O)cc1` gave a displacement of 7.1%.
For `CCCC(=O)NC(c1ccco1)c1c(O)ccc2ccccc12` (stereo unspecified), the displacement was 6.6%.
With `CCOC(=O)C1=C(C)N=c2s/c(=C\c3ccc(Br)o3)c(=O)n2C1c1ccc(F)cc1` (stereo unspecified) the displacement was 11.2%.
Molecule `COc1cccc(C2C(C(=O)Nc3ccccc3)=C(C)N=c3s/c(=C\c4c[nH]c5ccccc45)c(=O)n32)c1` (stereo unspecified) has a displacement of 113%.
`CCOc1ccc(N2C(=O)NC(=O)/C(=C\c3ccc(-c4ccc([N+](=O)[O-])cc4OC)o3)C2=O)cc1` showed a displacement of 23%.
For `COc1cccc(OCCOc2c(Cl)cc(/C=c3\sc4nc5ccccc5n4c3=O)cc2OC)c1`, the displacement was 92.6%.
In the case of `O=C(NCc1cccs1)c1cc2n(n1)C(C(F)(F)F)CC(c1cccs1)N2` (stereo unspecified), the displacement is reported as 0%.
Molecule `COc1ccc(Oc2coc3cc(OC(C)=O)ccc3c2=O)cc1` has a displacement of 11.2%.
`CCN(CC)CCNC(=O)c1ccc(Cl)c(Cl)c1` was tested, and the displacement was -5.2%.
`Cc1ccccc1NC(=O)c1cc(-c2ccccc2)nc2c(Cl)cccc12` gave a displacement of -13.6%.
In the case of `Oc1c(Br)cc2oc3c(c2c1/C=N/c1ncn[nH]1)CCCC3`, the displacement is reported as 8.5%.
